High-throughput results deposited in PubChem by National Center for Advancing Translational Sciences (NCATS).
This excerpt belongs to a sample that is enriched for hits.
TbPYK inhibitor: qHTS of Trypanosoma Brucei Inhibitors; TbPYK enzyme, Kinase-Glo Plus ATP luminescence, 45 min; 0.12% of 410,000 active; pyruvate kinase (Trypanosoma brucei), Q57TT1; Potency, µM (highest dose often 76.8 µM), without a hit: at the highest dose activity, negative = inhibition, usual class: inhibitors; AID 624173, 2012; also: potency is read from the fitted curve at half-maximal effect; % is scaled to controls: 0 for no effect and ±100 for the full control effect; nearly all actives have a fitted effect of over 50% in size
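TbPYK + substrate in 50 mM TEA pH 7.2, 100 mM KCl, 10 mM MgCl2, 0.05% BSA, 0.01% Tween-20; cpd pinned; ADP 130 uM final; 45 min RT; Kinase-Glo Plus 10 min; luminescence endpoint.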
FBPA Giardia inh: qHTS Assay for Inhibitors of Fructose-1,6-bisphosphate Aldolase from Giardia Lamblia | purified Giardia FBPA | Potency, µM (series often up to 59.6 µM), for the others: at the highest dose activity, negative = inhibition, usual class: inhibitors | 0.71% of 290,000 active | AID 2451, 2010; also: potency is read from the fitted curve at half-maximal effect; % is scaled to controls: 0 for no effect and ±100 for the full control effect; nearly all actives have a fitted effect of over 55% in size
Target sequence (A8B2U2 whole entry, looked up): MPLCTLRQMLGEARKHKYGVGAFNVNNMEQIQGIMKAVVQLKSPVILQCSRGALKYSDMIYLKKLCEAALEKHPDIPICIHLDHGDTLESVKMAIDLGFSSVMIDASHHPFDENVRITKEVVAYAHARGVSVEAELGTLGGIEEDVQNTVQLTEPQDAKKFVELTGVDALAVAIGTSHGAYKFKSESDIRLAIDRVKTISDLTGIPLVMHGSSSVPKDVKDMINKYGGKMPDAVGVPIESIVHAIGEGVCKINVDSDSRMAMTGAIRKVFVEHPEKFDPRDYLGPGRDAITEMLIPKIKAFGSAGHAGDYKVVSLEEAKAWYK
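40 nM FBPA preincubated 10 min at RT with compound (up to 57.5 uM final), then substrate plus GAPDH/TPI/NAD/arsenate coupling and diaphorase/resazurin added. Fluorescence read after 20 min at RT, 525/598 nm.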
Shiga inhibitor: A qHTS for Small Molecule Inhibitors of Shiga Toxin; Vero cells, Shiga toxin protein synthesis inhibition reporter; inhibition, % at 38.7 µM; 9.2% of 290,000 active; in the data active = inhibition mostly above about 28%, no sharp cut-off; inactive = mostly below about 43%; also: 0% is about no effect
RE007 growth inh: qHTS Assay for Inhibitors of the HIV-1 protein Vpr. S. pombe RE007 Vpr strain, BacTiter-Glo ATP luminescence, 24 h. Potency, µM (top dose mostly 92.2 µM), inactives show at the highest dose activity change, negative = less growth, actives largely listed as inhibitors. 0.21% of 360,000 active; active = well fitted falling curve with a large enough effect; inconclusive = small, poorly fitted or top-dose-only effect; inactive = no such curve, though single readings can be large or run the other way; also: potency is read from the fitted curve at half-maximal effect; % is scaled to controls: 0 for no effect and ±100 for the full control effect; nearly all actives have a fitted effect of over 50% in size
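Fission yeast RE007 carrying one integrated HIV-1 vpr copy, seeded at OD 0.01 in PMG+AL medium with 23 nL pinned compound. Grown 24 h at 30 degrees; viability read by BacTiter-Glo luminescence after 5 min.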
Cycloheximide cs: Cycloheximide Counterscreen for Small Molecule Inhibitors of Shiga Toxin; AID 2314, 2010; 12% of 300,000 active; max response, %; cell reporter, cycloheximide protein synthesis inhibition counterscreen; in the data active = max response mostly above about 13%, no sharp cut-off; inactive = mostly below about 14%; also: read at 38.3 µM for the half of the compounds with a filed dose; 0% is about no effect
LmPK inh: qHTS Assay for Inhibitors of Leishmania Mexicana Pyruvate Kinase (LmPK) | purified LmPK, Kinase-Glo ATP luminescence, 1 h | 0.37% of 290,000 active | Potency, µM (highest dose often 57.5 µM), for the others: at the top dose activity change, negative = inhibition, usual class: inhibitors | Q27686; also: potency is read from the fitted curve at half-maximal effect; % is scaled to controls: 0 for no effect and ±100 for the full control effect
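ATP generated from ADP (0.1 mM) and PEP (0.5 mM) by 0.1 nM LmPK over 1 h at room temperature (pH 7.2 imidazole buffer) was detected by coupled luciferase luminescence. Values were normalized to uninhibited and no-enzyme wells.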
The depositor's hits bear a star; ? = inconclusive; nt = not tested or not shown; + = active, no number; [ ] = remark or other dose. Unless noted, calls follow the shape of the dose curve; as a rule, active = well fitted curve in the direction sought with a large enough effect; inconclusive = small, poorly fitted or top-dose-only effect, or another doubt; inactive = no such curve, though single readings can be large; an effect the other way counts as inactive or inconclusive.

SMILES	TbPYK inhibitor	FBPA Giardia inh	Shiga inhibitor	RE007 growth inh	Cycloheximide cs	LmPK inh
O=C(NCc1cccnc1)c1c[nH]c2cc3c(cc2c1=O)OCCO3	-10%	6%	145*	-3%	35*	1%
O=C(NCc1ccccn1)Nc1ccc(F)c(Cl)c1	8%	-9%	9	-9%	6	2%
CC(=C/c1ccc(C(C)C)cc1)/C=N/NC(=O)CSc1ccccn1	-1%	4%	157*	30%	71*	3%
Cc1ccc(/C=C/C(=O)Nc2ncc(C)s2)o1	?	?	69*	-10%	47*	0%
CCOC(=O)c1c(-c2ccccc2)cn2c(C)cc(C)nc12	3%	-1%	71*	-16%	35*	-14%
COCCCN=C(c1ccco1)n1c(=S)nc(-c2ccco2)n(CCCOC)c1=S	-12%	?	62*	-12%	28*	0%
CCCc1nn(C)c(C(=O)Nc2ccc(CC)cc2)c1Cl	2%	3%	35*	-6%	17	-4%
O=C1/C(=C/c2cccc(F)c2)Oc2cc(O)ccc21	-7%	7%	40*	-25%	22*	2%
O=C(CSc1ccccn1)c1ccc2c(c1)OCO2	-3%	-1%	39*	-15%	37*	?
Clc1nc(-c2ccccn2)nc2scc(-c3ccccc3)c12	1%	8%	+	?	93*	-16%
CCCCC(c1nnnn1Cc1ccco1)N1CCN(c2nc3ccccc3s2)CC1 (stereo unspecified)	-4%	-1%	62*	4%	23*	1%
Cc1cccc2nc(CSc3ccc(Cl)cc3)cn12	2%	0%	91*	?	49*	-18%
Cc1cc(S(=O)(=O)N2CCN(Cc3noc(CCC(=O)N4CCCCC4)n3)CC2)ccc1F	1%	nt	nt	nt	nt	nt
CC1CC(C)CN(C(=O)/C=C/c2ccc(S(=O)(=O)N3CCOCC3)cc2)C1 (stereo unspecified)	-7%	nt	nt	4%	nt	nt
Cc1cc2c(cc1C)/C(=N/NC(=O)c1ccccn1)CCC2	5%	-14%	49*	-19%	53*	3%
CCCCN(C)C(=O)C1CCCN(S(=O)(=O)c2ccc3c(c2)CC(C)N3C(=O)C2CC2)C1 (stereo unspecified)	7%	7%	1	13%	21	0%
Cc1cc(C)nc(Nc2n[nH]c(-c3ccc(C(C)(C)C)cc3)n2)n1	-14%	7%	-5	1%	-2	3%
Cc1ccccc1-n1c(-c2ccc(Br)o2)n[nH]c1=S	?	nt	nt	-3%	nt	nt
COCC#Cc1ccc(C2NC(C(=O)O)CCC2C)cc1 (stereo unspecified)	nt	1%[12.9 µM]	nt	nt	nt	nt
Cc1ccc(C(=O)NCc2ccc(Cl)c(Cl)c2)o1	1%	0%	-2	25µM*	1	3%
Cc1ccccc1CSCC(=O)Nc1ccccc1-c1ccccc1	-12%	1%	-5	nt	-1	0%
Cc1ccc(-c2cc3ccccc3nc2N2CCCC2)cc1	1%	0%	-24	-27%	-4	4%
[O-]/C(=C(\C(=S)Nc1ccc(Cl)cc1)[n+]1ccccc1)c1ccc(OC(F)F)cc1	-15%	-22%	12	-23%	11	-7%
COc1ccccc1OCc1cc(C(=O)N2CC3C[C@@H]4CC2C[C@H](C3)C4)no1	7%	nt	76*	10%	51*	4%
CCOC(=O)CSC1=NC(=O)/C(=C/c2ccc(Br)cc2)S1	15%	14%	60*	?	30*	-6%
SMILES	TbPYK inhibitor	FBPA Giardia inh	Shiga inhibitor	RE007 growth inh	Cycloheximide cs	LmPK inh
COc1ccc(C(=O)/C=C2\Sc3ccccc3N2C)cc1	-3%	?	47	-10%	35*	-29%
CC1CCN(C(=O)CSc2nc3ncccc3[nH]2)CC1	-6%	nt	28	-3%	20*	8%
COc1cc(Cl)c(C)cc1NC(=O)CCn1c(=O)c2cccn2c2cccnc21	2%	nt	nt	nt	nt	nt
CCc1ccc2oc(C(=O)NCC(c3ccc(OC)cc3)N3CCCCC3)c(C)c2c1 (stereo unspecified)	6%	nt	11	5%	8	0%
O=C(NCc1ccc(Cl)cc1)c1cc2ccccc2oc1=O	-1%	8%	11	1%	14	-7%
CCOC(=O)C1CCCN(C(=O)c2cc(C)n(C(C)(C)C)n2)CC1 (stereo unspecified)	1%	nt	nt	-1%	nt	nt
Cc1ccc2cc3c(N)[nH]nc3nc2c1	-12%	4%	14	-5%	21*	0%
CCOC(=O)c1c(C)c(-c2ccccc2)n(CC(=O)NC2CCCCC2)c1C	-13%	nt	nt	nt	nt	nt
Cc1ccc(-n2ncc3c(NCc4ccco4)ncnc32)cc1C	-3%	4%	91*	-10%	51*	-1%
Cc1ccc(-c2nnc3ccccc3c2C(=O)Nc2ccc(C)c(F)c2)cc1	1%[15.4 µM]	nt	nt	nt	nt	nt
O=C(COC(=O)C1CC1)c1c[nH]c2ccccc12	9%	-3%	76*	-9%	57*	-21%
Cc1ccc(N2CC(c3nnc(NC(=O)c4ccco4)s3)CC2=O)cc1C (stereo unspecified)	2%	nt	nt	nt	nt	nt
CC(C)C1OC(c2cccc(NC(=O)c3cccs3)c2)OCC1(C)C (stereo unspecified)	0%	-11%	-3	4%	13	-1%
c1csc(-c2nnc(N3CCCCCC3)c3ccccc23)c1	0%	?	77*	-10%	15*	-4%
CNC(=S)Nc1cc(C)ccc1OC(F)F	-6%	-1%	-12	8%	-1	-9%
CCCc1cc(=O)n2[nH]c(NC(=O)c3ccccc3Cl)nc2n1	1%	nt	nt	nt	nt	nt
COc1cccc(C(=O)Nc2nnc(-c3cccs3)o2)c1	-6%	13%	93	-24%	33*	3%
CCCN(CCC)S(=O)(=O)c1ccc(NC(=O)Cc2cccs2)cc1	1%	-4%	16	-11%	1	-1%
O=C(CSc1nnc(NC(=O)c2ccco2)s1)Nc1ccccc1F	3%	20%	11	-24%	1	-7%
CCc1ccc(-n2nc(CO)c(C(=O)NC(C)c3ccc(Cl)cc3)n2)cc1 (stereo unspecified)	4%	nt	nt	nt	nt	nt
O=C(Nc1ccc(C(=O)N2CCN(c3ccccc3F)CC2)cc1)C1=CSCCO1	-1%	nt	31*	-12%	26*	-4%
CSCC[C@H](NC(=O)[C@@H]1CCCN1C(=O)CNC(=O)[C@H](CCCCN)NC(=O)[C@H](Cc1cnc[nH]1)NC(=O)[C@H](CO)NC(=O)[C@H](CC(C)C)NC(=O)[C@H](CCCN=C(N)N)NC(=O)[C@@H]1CCCN1C(=O)[C@H](CCCN=C(N)N)NC(=O)[C@@H]1CCC(=O)N1)C(=O)N1CCC[C@H]1C(=O)N[C@@H](Cc1ccccc1)C(=O)O	nt	8%	-5	nt	3	nt
CC(C)(CO)NCc1ccccc1OCC(=O)Nc1ccccc1	-3%	4%	64	9%	24*	-12%
Cc1ccc2nc(SCC(=O)Nc3ccc4c(c3)OCCO4)[nH]c2c1	1%	2%	30	11%	26*	3%
COCCCNC(=O)C1CCN(C(=O)c2oc3cc4sc(N(C)C)nc4cc3c2C)CC1	-8%	-4%	60*	3%	36*	-5%
COC(=O)CSc1nc2ncccc2[nH]1	2%	-13%	-1	8%	-1	-1%
